Assay [1] is described as follows: qHTS of pediatric cancer cell lines to identify multiple opportunities for drug repurposing: Primary screen for OHS-50 cells (AID 1347103). Also: nearly all actives have a fitted effect of over 40% in size. In a few lines: (§1)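 Cells (500-1,000/well) rested 5 h, then received compounds for 48 h; metabolically active cells were measured by CellTiter-Glo luminescence. Final concentrations spanned up to 46 µM (MIPE, 11-point) or 0.59 nM-46 µM (NPC, 8-point) in primary screens, 11-point in follow-ups.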
(In general: In qHTS, concentration-response curves come from the screen itself.)

A short description of assay [2]: qHTS of pediatric cancer cell lines to identify multiple opportunities for drug repurposing: Primary screen for RD cells (AID 1347104). Also: nearly all actives have a fitted effect of over 55% in size. Also: potency is read from the fitted curve at half-maximal effect. In short, it runs like this:
(§2)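 500-1,000 cells/well; 5 h pre-incubation 37 °C/5% CO2; compound pinned; 48 h; CellTiter-Glo, 15 min RT; luminescence. MIPE 11-pt from 0.78 nM, NPC 8-pt from 0.59 nM final. Bortezomib 2.3 µM final as positive control.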

Assay [3] in a line: qHTS of pediatric cancer cell lines to identify multiple opportunities for drug repurposing: Primary screen for MG 63 (6-TG R) cells (AID 1347105). Also: nearly all actives have a fitted effect of over 50% in size. Also: potency is read from the fitted curve at half-maximal effect. In a few lines:
as §2

Assay [4] in a line: qHTS of pediatric cancer cell lines to identify multiple opportunities for drug repurposing: Primary screen for control Hh wild type fibroblast cells (AID 1347106).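 Also: series mostly up to about 46 µM; a drop in luminescence marks cytotoxicity and a rise apparent proliferation; nearly all actives have a fitted effect of over 55% in size.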 In short, it runs like this:
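Viability after 48 h compound treatment at 37C, 500-1,000 cells/well, read as ATP luminescence with CellTiter-Glo. Primary screens used 11-point (MIPE, 0.78 nM-46 µM) or 8-point (NPC, 0.59 nM-46 µM) final concentrations; follow-up screens used 11-point dilutions.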

Assay [5] can be described thus: qHTS of pediatric cancer cell lines to identify multiple opportunities for drug repurposing: Primary screen for Rh30 cells (AID 1347107). Also: series mostly up to about 46 µM; nearly all actives have a fitted effect of over 75% in size. In short, it runs like this: as §1
The nature of assay [6]: qHTS of pediatric cancer cell lines to identify multiple opportunities for drug repurposing: Primary screen for Rh41 cells (AID 1347108). Also: nearly all actives have a fitted effect of over 70% in size. Also: potency is read from the fitted curve at half-maximal effect. In short, it runs like this: as §2
Assay [7] can be described thus: qHTS of pediatric cancer cell lines to identify multiple opportunities for drug repurposing: Confirmatory screen for SK-N-MC cells (AID 1347111).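 Also: cells exposed to compound for 48 h before the readout; nearly all actives have a fitted effect of over 70% in size.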 Also: potency is read from the fitted curve at half-maximal effect. In a few lines: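 Seed 500-1,000 cells/well; rest 5 h at 37 degrees C. Pin-transfer compounds, 11-point titration. Incubate 48 h. Add CellTiter-Glo, 15 min RT, read luminescence.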
The nature of assay [8]: qHTS of pediatric cancer cell lines to identify multiple opportunities for drug repurposing: Confirmatory screen for BT-12 cells (AID 1347112). Also: nearly all actives have a fitted effect of over 55% in size. In a few lines:
as §1

The nature of assay [9]: qHTS of pediatric cancer cell lines to identify multiple opportunities for drug repurposing: Confirmatory screen for BT-37 cells (AID 1347117). Also: nearly all actives have a fitted effect of over 55% in size. Also: potency is read from the fitted curve at half-maximal effect. In short, it runs like this: as §1
Assay [10] is described as follows: qHTS of pediatric cancer cell lines to identify multiple opportunities for drug repurposing: Confirmatory screen for TC32 cells (AID 1347118).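 Also: cells exposed to compound for 48 h before the read; nearly all actives have a fitted effect of over 65% in size.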 Also: potency is read from the fitted curve at half-maximal effect. In a few lines: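 Luminescent ATP read-out (CellTiter-Glo) of metabolically active TC32 cells after 48 h exposure. Concentration-response curves came from 11-point (MIPE, 0.78 nM–46 µM) or 8-point (NPC, 0.59 nM–46 µM) primary titrations; follow-up used 11 points.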

Assay [11] can be described thus: qHTS of pediatric cancer cell lines to identify multiple opportunities for drug repurposing: Confirmatory screen for MG 63 (6-TG R) cells (AID 1347119). Also: nearly all actives have a fitted effect of over 55% in size. In a few lines:
as §1

The nature of assay [12]: qHTS of pediatric cancer cell lines to identify multiple opportunities for drug repurposing: Confirmatory screen for control Hh wild type fibroblast cells (AID 1347121). Also: nearly all actives have a fitted effect of over 70% in size. In a few lines: as §1
A short description of assay [13]: qHTS of pediatric cancer cell lines to identify multiple opportunities for drug repurposing: Confirmatory screen for U-2 OS cells (AID 1347122). Also: nearly all actives have a fitted effect of over 65% in size. Also: potency is read from the fitted curve at half-maximal effect. In a few lines: as §1
The nature of assay [14]: qHTS of pediatric cancer cell lines to identify multiple opportunities for drug repurposing: Confirmatory screen for Rh41 cells (AID 1347123).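 Also: 48 h compound exposure; nearly all actives have a fitted effect of over 60% in size.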 Also: potency is read from the fitted curve at half-maximal effect. In short, it runs like this:
as §1

Assay [15] is described as follows: qHTS of pediatric cancer cell lines to identify multiple opportunities for drug repurposing: Confirmatory screen for NB1643 cells (AID 1347109). Also: nearly all actives have a fitted effect of over 45% in size. In a few lines: as §1
Assay [16] is described as follows: qHTS of pediatric cancer cell lines to identify multiple opportunities for drug repurposing: Confirmatory screen for LAN-5 cells (AID 1347113). Also: nearly all actives have a fitted effect of over 65% in size. Conditions: outcome: dose series up to 45.9 µM. In a few lines:
as §1

The nature of assay [17]: qHTS of pediatric cancer cell lines to identify multiple opportunities for drug repurposing: Confirmatory screen for NB-EBc1 cells (AID 1347115).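 Also: cells exposed to compound for 48 h before the viability read; nearly all actives have a fitted effect of over 45% in size.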 In a few lines: as §1
Assay [18] in a line: qHTS of pediatric cancer cell lines to identify multiple opportunities for drug repurposing: Confirmatory screen for SJ-GBM2 cells (AID 1347116). Also: nearly all actives have a fitted effect of over 60% in size. Particulars: outcome: dose series up to 45.9 µM. In a few lines:
(§3)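 Viability measured as metabolically active cells via CellTiter-Glo luminescence following 48 hours of compound exposure, 11-point dilutions in confirmatory testing. 500-1,000 cells/well plated 5 hours before dosing; controls were DMSO and 2.3 µM bortezomib.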

Assay [19] is described as follows: qHTS of pediatric cancer cell lines to identify multiple opportunities for drug repurposing: Confirmatory screen for A673 cells (AID 1347110).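 Also: cells exposed to compound for 48 h before the viability read; nearly all actives have a fitted effect of over 65% in size.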 In short, it runs like this:
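A673 cells at 500-1,000 cells/well were dosed 5 h after plating, in dilution series up to 46 uM final; primary runs used 8 or 11 points and confirmatory runs used 11 points. Viability was read by CellTiter-Glo luminescence after 48 h, against DMSO and 2.3 uM bortezomib controls.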

Assay [20] in a line: qHTS of pediatric cancer cell lines to identify multiple opportunities for drug repurposing: Confirmatory screen for DAOY cells (AID 1347114). Also: nearly all actives have a fitted effect of over 65% in size. In short, it runs like this: as §3

Results filed as inconclusive are left out. The source made the active and inactive calls. Calls follow the shape of the dose curve; as a rule, active = well fitted curve in the direction sought with a large enough effect; inconclusive = small, poorly fitted or top-dose-only effect, or another doubt; inactive = no such curve, though single readings can be large; an effect the other way counts as inactive or inconclusive.

For the molecule `CC(NC(C)(C)C)C(=O)c1cccc(Cl)c1` (centres undefined), the Potency entry in assay [1], in assay [2], in [3], in [6] and in assay [8] was “inactive” each time. Further, the molecule was classed as inactive in [4], in assay [5], in assay [11] and in assay [12]. Also, the Potency was 3.29 µM (active) in assay [7]; 23.3 µM (active) in assay [9]; 2.93 µM (active) in assay [10]; 4.14 µM (active) in assay [13]; 4.65 µM (active) in [14].

Turning to `COc1c2c(cc3c1OCO3)CCN(C)C2`, the Potency entry in assay [2], in [3] and in [6] was “inactive” each time. Moreover, the molecule was classed as inactive in assay [5].

`C[C@H]1[C@@H]2Cc3ccc(O)cc3[C@@]1(C)CCN2C`: the Potency result in [2], in assay [3] and in assay [6] was “inactive” throughout. Besides, the molecule was called inactive in assay [4] and in assay [5].

As for `C[C@H](N)C(=O)c1ccccc1`, the Potency result in assay [1], in assay [2], in [3] and in assay [6] was “inactive” each time. Besides, the molecule was classed as inactive in [4] and in assay [5].

As for `C[C@](O)(CS(=O)(=O)c1ccc(F)cc1)C(=O)Nc1ccc(C#N)c(C(F)(F)F)c1`, the Potency entry in [1], in [15], in assay [7], in assay [8], in assay [17] and in assay [9] was “inactive” each time. Further, the Potency entry in assay [10] and in [13] was “inactive” throughout. Further, the Potency in assay [2] is 5.9 µM (active); in assay [3] it was 1.18 µM (active); in assay [6], 2.96 µM (active). In addition, the molecule was classed as inactive in assay [16], in assay [18], in [11] and in [12].

`O=P1(N(CCCl)CCCl)NCCCO1` (centres undefined): the Potency result in [1], in assay [2], in [3], in assay [6], in assay [19] and in [7] was “inactive” throughout. Besides, the Potency result in [8], in [17], in [9], in assay [10], in [13] and in assay [14] was “inactive” in each case. Further, the result in assay [4], in [5], in assay [16], in assay [11] and in assay [12] was inactive.

On to `Clc1ccc(C(c2ccc(Cl)cc2)C(Cl)(Cl)Cl)cc1`, for which the Potency result in [2] and in assay [6] was “inactive” in each case. For the same molecule, the result in [4] and in [5] was inactive.

In the case of `CC(C)(N)Cc1ccccc1Cl`, the Potency result in assay [1], in assay [2], in [3] and in assay [6] was “inactive” throughout. In addition, the result in assay [4] and in assay [5] was inactive.

Take `CCCCCCCCCC(=O)O[C@H]1CC[C@H]2[C@@H]3CCC4=CC(=O)CC[C@@H]4[C@H]3CC[C@]12C`: the Potency entry in assay [1], in assay [2], in assay [3] and in assay [6] was “inactive” throughout. For the same molecule, the molecule was called inactive in assay [4] and in [5].

With `C#CC(O)(C=CCl)CC` (centres undefined), the Potency result in [1], in assay [2], in assay [3] and in assay [6] was “inactive” each time. Further, the outcome in [4] and in assay [5] was inactive.

On to `O=C(N/N=C/c1ccc([N+](=O)[O-])o1)c1cc([N+](=O)[O-])cc([N+](=O)[O-])c1O`, for which the Potency entry in assay [1], in assay [2], in assay [3], in [15], in [19] and in assay [8] was “inactive” in each case. Further, the Potency entry in assay [20], in assay [9], in assay [13] and in assay [14] was “inactive” in each case. Further, the result in assay [4], in assay [5], in [16], in assay [18] and in [12] was inactive. The Potency in assay [7] is 10.4 µM (active).

The record behind these values is PubChem BioAssay (NCATS).
